Compounds without any hit were thinned out: in the full panel of roughly 83,000, 20% have a hit.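 Testing used 96-well plates and a 48-hour single-concentration exposure. Example: -40 means 40% of the starting cells died.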 Unmarked numbers belong to inactive results. Calls of active or inactive are those of the source. Rule for the calls: active = growth percent below 10; inactive = the rest.

One test deals with NCI-H226 lung. As to the kind of experiment: NCI-60 one-dose screen, 48 h (100 = growth as untreated, 0 = no growth, -100 = all killed). To be noted: 10 µM unless noted.
For the molecule `Nc1c(C(=O)Nc2ccccc2)sc2nc3c(cc12)CN(CCc1ccccc1)CC3`, the growth is 89.8%.
For `CC(C)[C@@H]1CC[C@]2(C(=O)NCCCCN=C(N)N)CC[C@]3(C)[C@H](CC[C@@H]4[C@@]5(C)CCC(=O)C(C)(C)[C@@H]5CC[C@]43C)[C@@H]12`, the growth is 84.1%.
For the molecule `CCOC(=O)c1cnc2ccc(Br)cc2c1Nc1cccc(S(=O)(=O)NC)c1`, the growth was 90.8%.

In a further test the test system is NCI-H322M lung. The description is as above. The conditions noted are these: 10 µM unless noted.
Take `Cc1cc(-c2nc3ccccc3s2)ccc1NC(=O)COc1ccc(Cl)cc1`: the growth was 106%.
As to `C[C@H](CCC(=O)O)[C@H]1CC[C@H]2[C@@H]3CC[C@@H]4/C(=C\c5ccco5)C(=O)/C(=C\c5ccco5)C[C@]4(C)[C@H]3CC[C@]12C`, the growth is 95.6%.
As to `COc1cc2c(c(OC)c1OC)-c1ccc(N=NC(N)=S)c(=O)cc1[C@@H](NC(C)=O)CC2`, the growth was 36.5%.
With `c1ccc(CSc2ncnc3nc[nH]c23)nc1`, the growth was 103%.
As for `CC(=O)Nc1ccc2c(c1)c(NC(C)=O)nn2C(=O)Nc1ccc(Cc2ccccc2)cc1`, the growth is 75.1%.
As to `COc1cc2c(=O)n(CC3CCCCC3)c3c4cc[nH]c4ncc3c2cc1OC`, the growth was 59%.
For the molecule `COC1/C=C\OC2(C)Oc3c(C)c(O)c4c(O)c(c(CN(C)CCO)c(O)c4c3C2=O)NC(=O)/C(C)=C\C=C/C(C)C(O)C(C)C(O)C(C)C(OC(C)=O)C1C` (stereo unspecified), the growth is 97.8%.
For `Cc1cc(N/N=C/c2nc(-c3ccc(Cl)cc3)oc2C)c2cc(Cl)ccc2n1`, the growth is 79.1%.
As for `C=C1CC[C@@H]2[C@](C)(COC(C)=O)[C@H](OC(C)=O)CC[C@@]2(C)[C@@H]1CC(NCc1ccc(F)cc1)C1=CCOC1=O` (stereo partly specified), the growth was 72.5%.
Turning to `Cn1c2c(Cl)c(Cl)ccc2c2ccn3c(=O)c4ccccc4nc3c21`, the growth is 90.9%.
Still for that read-out and setting: the same measure for `CCOC(=O)Cc1cnn(C)c1NC(=O)c1ccc(Cl)cc1NC(C)=O`: 79.1%.
Consider `COc1ccc(-c2cc(NC(=O)Nc3ccc(O)cc3)no2)cc1`, for which the growth is 66.8%.
As to `S=c1[nH]nc(CSc2ncnc3c2c(-c2ccccc2)cn3-c2ccc(Cl)cc2)o1`, the growth is 97.9%.
As to `COc1c(Cl)cc(Cl)cc1Cl`, the growth is 129%.
As to `COc1ccc(-c2nn(-c3ccccc3)cc2/C=C/C(=O)OCc2cn(-c3ccc(F)c(Cl)c3)nn2)cc1`, the growth is 92.1%.
For `COc1ccc2c(c1)C(=O)/C(=C/c1cccc(OCC(=O)Nc3nc4c(s3)CCCC4)c1)O2`, the growth was 82.5%.
For `CCN(CC)CC(C)Nc1ccc([N+](=O)[O-])c2sc3ccccc3c(=O)c12` (stereo unspecified), the growth is 26.6%.
Still for that read-out and setting: then `Cc1nn(-c2ccccc2)c2nc(C)n(-c3ccc(Br)cc3)c(=O)c12`, with 51.3%.
As for `OC(c1cc(-c2ccccc2)nc2ccc(Cl)cc12)C1CCCCN1` (stereo unspecified), the growth is 41.8%.
Turning to `COc1ccc(S(=O)(=O)NCCNc2nccc(-c3c(-c4cccc([N+](=O)[O-])c4)nc4sccn34)n2)cc1`, the growth was 97.5%.
Consider `COc1ccc(Cl)cc1Nc1nc(C(F)(F)F)ccc1C(=O)N/N=C/c1cccnc1`, for which the growth is 59%.
`COc1ccc(-c2nn(-c3ccccc3)cc2/C=C2\SC(=O)NC2=O)cc1`: the growth is 117%.
For `Cc1ccc2c(c1)C(=O)c1c-2c(OCCCN(C)C)nc2ccccc12`, the growth is 19.6%.
Still for that read-out and setting: the same measure for `Cc1ccc(-c2nc(/C=N/Nc3cc(C)nc4ccc(Br)cc34)c(C)o2)cc1`: -36.8% (active); for `CCCCNP1(NCCCC)=NP(NCCCC)(NCCCC)=NP(NCCCC)(NCCCC)=NP(NCCCC)(NCCCC)=N1`: 9.1% (active); for `COc1ccc(-n2cc(-c3ccccc3)c3c(SCC(=O)N/N=C/c4ccc([N+](=O)[O-])cc4)ncnc32)cc1`: 106%.
In the case of `Nc1cccc(-c2nc3sccn3c2-c2ccnc(NCCCNS(=O)(=O)c3ccc(C(F)(F)F)cc3)n2)c1`, the growth is 19.4%.
The same measure, in the same setting: then `CCN(CC)CC(O)c1cc(-c2ccc(Cl)cc2)nc2c(C)c(Cl)ccc12` (stereo unspecified), with -82.5% (active); and `O=C1/C(=C/c2ccc(F)cc2)CN(C(=O)CCN2CCC(=NO)CC2)C/C1=C\c1ccc(F)cc1`, with -11.8% (active); and `CC(C)C1=C[C@@]23CC[C@@H]4[C@](C)(CCC[C@@]4(C)C(=O)OCC#CCN4CCCC4)[C@H]2C[C@@H]1[C@H]1C(=O)OC(=O)[C@H]13`, with 88.5%.
As for `Cc1ccc2c(c1)C(=O)/C(=C/c1ccc(OCC(=O)c3ccccc3)cc1)O2`, the growth is 108%.
Still for that read-out and setting: the same measure for `Cc1ccc2c(c1)n([O-])c1cc(Cl)ccc1[n+]2=O`: 115%; for `COc1ccccc1/C=C(/C(=O)c1ccccc1)c1ccccc1`: 115%; for `COc1nc2c(cc1S(=O)(=O)c1ccccc1)CCc1c-2cnn1-c1ccc(Cl)cc1`: 101%.
Same read-out and setting: the same measure for `CNc1cc2nc3cc(NC)c(C)cc3cc2cc1C`: 12.5%.
With `Nc1c(C(=O)Nc2ccccc2)sc2nc3c(cc12)CN(CCc1ccccc1)CC3`, the growth was 94.2%.
With `CC(C)[C@@H]1CC[C@]2(C(=O)NCCCCN=C(N)N)CC[C@]3(C)[C@H](CC[C@@H]4[C@@]5(C)CCC(=O)C(C)(C)[C@@H]5CC[C@]43C)[C@@H]12`, the growth was 73.8%.
Consider `CCOC(=O)c1cnc2ccc(Br)cc2c1Nc1cccc(S(=O)(=O)NC)c1`, for which the growth is 98.3%.
